Reference: ChEMBL document CHEMBL3433997, “St. Jude Leishmania screening dataset” (2016)

Target: Hexose transporter 1 (Plasmodium falciparum) (UniProt O97467)
Experiment: ST_JUDE_LEISH: Cytotoxicity at 2uM final concentration against transgenic Leishmania Mexicana promastigotes LmPfHT that are glucose transport deficient and complemented with the Plasmodium falciparum hexose transporter. Activity is measured by DNA content using SYBR green in vitro
Assay type: functional

Row | SMILES | inhibition [%]
1 | Cc1cccc2nc(-c3ccc(-c4cccc(CNCc5ccccc5)c4)cc3)[nH]c12 | 9.57
2 | O=C(Nc1ccc([N+](=O)[O-])cc1O)Nc1ccccc1Oc1ccccc1 | -0.84
3 | CN(C)Cc1c(O)ccc2oc(Cc3ccccc3)cc12 | -1.55
4 | CC[C@H](NC(=O)c1c(CC2CCN(CC(C)=O)CC2)c(-c2ccccc2)nc2ccccc12)c1ccccc1 | 3.28
5 | CCN1CCC(N(Cc2ccc(-c3ccc(C(F)(F)F)cc3)cc2)C(=O)Cn2c(CCc3cccc(F)c3F)cc(=O)c3ccccc32)C1 (stereo not drawn) | 1.38
6 | Nc1nccc2ccc(-c3cccc(OCc4ccccc4)c3)cc12 | 2.5
7 | CCOc1ccc(C(C)NC(=O)C2COc3ccccc3O2)cc1OCC (stereo not drawn) | 1.59
8 | COc1ccc(CCNc2nc(NCc3ccccc3)c3cc(OC)c(OC)cc3n2)cc1OC | 8.24
9 | CCc1c(C(=O)NC2CCC(N3CCC(c4ccccc4C)CC3)CC2)[nH]c2ccc(Br)cc12 (stereo not drawn) | 5.55
10 | Cc1c(CNCCCNc2nc3ccccc3[nH]2)[nH]c2cc(Cl)cc(Cl)c12 | 49.4
11 | CC(C)c1ccc(NC(=O)c2ccc(C(=O)NC3CCN(CC4CCCCC4)C3)cc2)cc1 (stereo not drawn) | 4.18
12 | C=CCN1C(=O)C(=Cc2cc(Br)ccc2O)SC1=Nc1ccccc1 | 6.8
13 | Clc1cccc(C=NN=c2cc[nH]c3ccccc23)c1 | 2.56
14 | Cc1nc(NCc2ccccc2)cc(NCC(O)c2ccc(O)cc2)n1 (stereo not drawn) | 8.57
15 | Fc1cccc(COc2ccc(Nc3ncnc4cc(/C=C/[C@@H]5CCCN5)sc34)cc2Cl)c1 | 0.95
16 | Cc1c(Br)cc2nc(-c3ccc(C(=O)NC4CCN(Cc5ccccc5)CC4)cc3)[nH]c2c1C | 1.85
17 | CC[C@H](C)CNC(=O)c1ccnc(-c2ccc(CNC3Cc4ccccc4C3)cc2)c1 | 0.08
18 | Nc1ncnc2c1ncn2C(CO)Cc1ccc(O)cc1 (stereo not drawn) | 6.45
19 | Cc1nc2sccn2c1C(=O)NCCc1ccccc1Cl | 1.15

Row | SMILES | inhibition [%]
20 | O=c1cc(NCCCNCc2ccc(C(F)(F)F)cc2F)[nH]c2ccccc12 | 0.29
21 | Cc1ccc(C)c2sc(N3CCN(C(=O)c4ccc([N+](=O)[O-])o4)CC3)nc12 | 38.4
22 | COc1cc(Nc2nccc(N3CCC(NS(=O)(=O)c4ccc(NC(C)=O)cc4)CC3)n2)cc(OC)c1OC | -0.44
23 | O=C(Nc1ccc(Oc2ccccc2)cc1)N(Cc1ccc(-c2ccc(CN3CCNCC3)cc2)cc1)C1CCN(Cc2ccccc2)CC1 | -1.14
24 | Cc1cc2ncn(-c3nccc(NCc4ccc(F)c(C)c4)n3)c2cc1C | 4.86
25 | Cc1cc(C)c2ncc(C(=O)O)c(O)c2c1 | 3.7
26 | Cc1sc(C)c(CNCCCNc2cc(=O)c3ccccc3[nH]2)c1Br | 2
27 | Cc1ccc2nc(C)cc(Nc3ccccc3O)c2c1 | -1.41
28 | COc1ccc(C2C(C(=O)Nc3cc(Cl)c(OC)cc3OC)c3ccccc3C(=O)N2C)cc1 (stereo not drawn) | 1.49
29 | COc1ccc2nccc([C@@H](O)CN3CCC(NC(=O)c4ccc(C5(C(F)(F)F)N=N5)cc4)CC3)c2c1 | 24.5
30 | Cc1nc(Nc2ccc(F)cc2)nc(N2CCc3ccccc3C2C)c1CO (stereo not drawn) | 7.38
31 | CCCC(CNCc1ccc(Cl)c(C(F)(F)F)c1)CNc1nc2cnccc2[nH]1 (stereo not drawn) | 11.9
32 | CCCCn1c(=N)c(C(=O)NCc2cccnc2)cc2c(=O)n3cccc(C)c3nc21 | 5.85
33 | CC1(C)NC(N)=NC(=N)N1OCc1cccc(Cl)c1Cl | 3.75
34 | Cc1cc(=NN=CC=Cc2ccccc2)c2cc(F)ccc2[nH]1 | 0.85
35 | N#Cc1ccc(N[C@@H](CC2CCCCC2)C(=O)NCc2cc(F)c(F)cc2F)c2ccccc12 | 14.1
36 | O=C(N[C@H]1CCN(Cc2ccc(OC3CCN(Cc4ccccc4)CC3)cc2)C1)c1ccc(Cl)c(Cl)c1 | -1.3
37 | NC1=NC(Cc2ccccc2)N(c2ccc(Cl)cc2)C(N)=N1 (stereo not drawn) | 6.99
38 | O=C(NC(=O)c1ccccc1)NC1CCN(c2ccnc3cc(Cl)ccc23)C1 (stereo not drawn) | 1.75

Target: Glucose transporter (Leishmania mexicana) (UniProt O61059)
Experiment: ST_JUDE_LEISH: Cytotoxicity at 2uM final concentration against transgenic Leishmania Mexicana promastigotes LmGT2 that are glucose transport deficient and complemented with the L. Mexicana glucose transporter 2. Activity is measured by DNA content using SYBR green in vitro
Assay type: functional

Row | SMILES | inhibition [%]
39 | Cc1cccc2nc(-c3ccc(-c4cccc(CNCc5ccccc5)c4)cc3)[nH]c12 | 6.25
40 | O=C(Nc1ccc([N+](=O)[O-])cc1O)Nc1ccccc1Oc1ccccc1 | -0.04
41 | CN(C)Cc1c(O)ccc2oc(Cc3ccccc3)cc12 | -0.96
42 | CC[C@H](NC(=O)c1c(CC2CCN(CC(C)=O)CC2)c(-c2ccccc2)nc2ccccc12)c1ccccc1 | 0.03
43 | CCN1CCC(N(Cc2ccc(-c3ccc(C(F)(F)F)cc3)cc2)C(=O)Cn2c(CCc3cccc(F)c3F)cc(=O)c3ccccc32)C1 (stereo not drawn) | -0.49
44 | Nc1nccc2ccc(-c3cccc(OCc4ccccc4)c3)cc12 | -2.03
45 | CCOc1ccc(C(C)NC(=O)C2COc3ccccc3O2)cc1OCC (stereo not drawn) | 2.93
46 | COc1ccc(CCNc2nc(NCc3ccccc3)c3cc(OC)c(OC)cc3n2)cc1OC | 0.26
47 | CCc1c(C(=O)NC2CCC(N3CCC(c4ccccc4C)CC3)CC2)[nH]c2ccc(Br)cc12 (stereo not drawn) | 3.97
48 | Cc1c(CNCCCNc2nc3ccccc3[nH]2)[nH]c2cc(Cl)cc(Cl)c12 | 41.6
49 | CC(C)c1ccc(NC(=O)c2ccc(C(=O)NC3CCN(CC4CCCCC4)C3)cc2)cc1 (stereo not drawn) | 3.15
50 | C=CCN1C(=O)C(=Cc2cc(Br)ccc2O)SC1=Nc1ccccc1 | 14.5
51 | Clc1cccc(C=NN=c2cc[nH]c3ccccc23)c1 | 2.9
52 | Cc1nc(NCc2ccccc2)cc(NCC(O)c2ccc(O)cc2)n1 (stereo not drawn) | 7.2
53 | Fc1cccc(COc2ccc(Nc3ncnc4cc(/C=C/[C@@H]5CCCN5)sc34)cc2Cl)c1 | 1.52
54 | Cc1c(Br)cc2nc(-c3ccc(C(=O)NC4CCN(Cc5ccccc5)CC4)cc3)[nH]c2c1C | 0.51
55 | CC[C@H](C)CNC(=O)c1ccnc(-c2ccc(CNC3Cc4ccccc4C3)cc2)c1 | -0.69
56 | Nc1ncnc2c1ncn2C(CO)Cc1ccc(O)cc1 (stereo not drawn) | 8.36
57 | Cc1nc2sccn2c1C(=O)NCCc1ccccc1Cl | 1.69
58 | O=c1cc(NCCCNCc2ccc(C(F)(F)F)cc2F)[nH]c2ccccc12 | -0.34

Row | SMILES | inhibition [%]
59 | Cc1ccc(C)c2sc(N3CCN(C(=O)c4ccc([N+](=O)[O-])o4)CC3)nc12 | 7.78
60 | COc1cc(Nc2nccc(N3CCC(NS(=O)(=O)c4ccc(NC(C)=O)cc4)CC3)n2)cc(OC)c1OC | -0.12
61 | O=C(Nc1ccc(Oc2ccccc2)cc1)N(Cc1ccc(-c2ccc(CN3CCNCC3)cc2)cc1)C1CCN(Cc2ccccc2)CC1 | -0.33
62 | Cc1cc2ncn(-c3nccc(NCc4ccc(F)c(C)c4)n3)c2cc1C | 2.52
63 | Cc1cc(C)c2ncc(C(=O)O)c(O)c2c1 | 3.9
64 | Cc1sc(C)c(CNCCCNc2cc(=O)c3ccccc3[nH]2)c1Br | -3.4
65 | Cc1ccc2nc(C)cc(Nc3ccccc3O)c2c1 | -1.03
66 | COc1ccc(C2C(C(=O)Nc3cc(Cl)c(OC)cc3OC)c3ccccc3C(=O)N2C)cc1 (stereo not drawn) | -1.07
67 | COc1ccc2nccc([C@@H](O)CN3CCC(NC(=O)c4ccc(C5(C(F)(F)F)N=N5)cc4)CC3)c2c1 | 40.7
68 | CCCCCCc1cc2cc(-c3nc(-c4ccc(OC)cc4)cs3)c(=O)oc2cc1O | -8.01
69 | Cc1nc(Nc2ccc(F)cc2)nc(N2CCc3ccccc3C2C)c1CO (stereo not drawn) | 1.5
70 | CCCC(CNCc1ccc(Cl)c(C(F)(F)F)c1)CNc1nc2cnccc2[nH]1 (stereo not drawn) | 8.76
71 | CCCCn1c(=N)c(C(=O)NCc2cccnc2)cc2c(=O)n3cccc(C)c3nc21 | 2.74
72 | CC1(C)NC(N)=NC(=N)N1OCc1cccc(Cl)c1Cl | 2.46
73 | Cc1cc(=NN=CC=Cc2ccccc2)c2cc(F)ccc2[nH]1 | 0.04
74 | N#Cc1ccc(N[C@@H](CC2CCCCC2)C(=O)NCc2cc(F)c(F)cc2F)c2ccccc12 | 12
75 | CCCCCCc1ncc(-c2cc3cc(O)c(-c4ccccc4)cc3oc2=O)s1 | -5.92
76 | O=C(N[C@H]1CCN(Cc2ccc(OC3CCN(Cc4ccccc4)CC3)cc2)C1)c1ccc(Cl)c(Cl)c1 | -1.06
77 | NC1=NC(Cc2ccccc2)N(c2ccc(Cl)cc2)C(N)=N1 (stereo not drawn) | 5.89
78 | O=C(NC(=O)c1ccccc1)NC1CCN(c2ccnc3cc(Cl)ccc23)C1 (stereo not drawn) | 0.92
